For this test, the target named is Atrial natriuretic peptide receptor 1 (Homo sapiens) (UniProt P16066). The test is described as follows: Natriuretic polypeptide receptor (hNpr1) antagonism - Pilot CMLD screen (AID 1347052).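 Further: HEK293 cells with hNpr1 stimulated by hNppA peptide at 0.1 nM; cGMP level read as GloSensor luciferase luminescence after agonist stimulation; series mostly up to about 9.2 µM.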

Inconclusive results are not listed. Where a call stands in place of a potency, no number is given. Values without a mark were called inactive. Activity calls are given as the source filed them. The call rests on the fitted dose curve.

Chain of Atrial natriuretic peptide receptor 1 (Homo sapiens) (P16066 whole entry, looked up): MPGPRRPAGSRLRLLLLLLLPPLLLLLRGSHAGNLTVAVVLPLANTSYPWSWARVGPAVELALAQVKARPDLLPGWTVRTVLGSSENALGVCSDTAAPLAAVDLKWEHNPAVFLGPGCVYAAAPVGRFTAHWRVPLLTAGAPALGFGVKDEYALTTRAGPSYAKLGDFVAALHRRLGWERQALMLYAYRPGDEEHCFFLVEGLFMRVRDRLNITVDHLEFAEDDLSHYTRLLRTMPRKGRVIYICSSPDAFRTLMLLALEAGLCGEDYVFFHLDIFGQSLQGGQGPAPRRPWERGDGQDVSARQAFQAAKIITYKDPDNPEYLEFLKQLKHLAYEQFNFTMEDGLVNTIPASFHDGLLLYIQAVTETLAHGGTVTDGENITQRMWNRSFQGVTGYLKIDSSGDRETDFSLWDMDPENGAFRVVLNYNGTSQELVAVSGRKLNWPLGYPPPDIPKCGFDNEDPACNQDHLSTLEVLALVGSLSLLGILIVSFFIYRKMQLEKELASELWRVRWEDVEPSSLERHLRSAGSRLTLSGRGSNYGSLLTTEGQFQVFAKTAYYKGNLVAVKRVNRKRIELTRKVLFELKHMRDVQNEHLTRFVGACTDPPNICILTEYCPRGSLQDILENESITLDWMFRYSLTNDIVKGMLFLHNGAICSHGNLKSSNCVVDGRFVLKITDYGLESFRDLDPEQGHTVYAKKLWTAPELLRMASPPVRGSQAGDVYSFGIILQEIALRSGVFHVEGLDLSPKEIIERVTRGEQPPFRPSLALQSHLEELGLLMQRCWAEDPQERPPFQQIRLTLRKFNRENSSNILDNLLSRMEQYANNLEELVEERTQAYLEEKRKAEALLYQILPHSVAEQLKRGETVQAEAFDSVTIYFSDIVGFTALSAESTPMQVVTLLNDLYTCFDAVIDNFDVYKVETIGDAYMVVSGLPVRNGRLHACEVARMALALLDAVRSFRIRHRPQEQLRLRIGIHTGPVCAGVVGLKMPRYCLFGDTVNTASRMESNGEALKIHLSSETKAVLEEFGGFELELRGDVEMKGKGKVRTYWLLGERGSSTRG

On to `COc1cc2c(c(OC)c1OC)[C@@]1(c3ccccc3)CCCCC[C@H]1[C@@H]2NC(=O)C(F)(F)F`, for which the Potency result is “inactive”.

For the compound `CCOC(=O)CN1C(=O)[C@@]2(CC(C)=CC[C@@H](COc3ccccc3)O2)c2c(Br)cccc21`, the Potency entry is “inactive”.

The values are drawn from PubChem BioAssay (NCATS).
